Only some compounds are listed: those with a hit (about 2.4% of all), similar ones and a draw of the others.
A3A deaminase = APOBEC3A ssDNA deaminase inhibitors, primary screen, selectivity assay for APOBEC3G inhibitor project, biochemical, FAM/TAMRA oligo cleavage fluorescence; DNA dC->dU-editing enzyme APOBEC-3A (Homo sapiens), P31941; recombinant A3A, FAM/TAMRA ssDNA deamination fluorescence; inhibition, % at 20 µM; 0.41% of 330,000 active;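 active = at least 40% inhibition at 20 µM here, with at most 30% in a related deaminase screen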;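 also: plate controls were A3A with DMSO for no effect and wells lacking A3A enzyme for full effect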
Target sequence (P31941 whole entry, looked up): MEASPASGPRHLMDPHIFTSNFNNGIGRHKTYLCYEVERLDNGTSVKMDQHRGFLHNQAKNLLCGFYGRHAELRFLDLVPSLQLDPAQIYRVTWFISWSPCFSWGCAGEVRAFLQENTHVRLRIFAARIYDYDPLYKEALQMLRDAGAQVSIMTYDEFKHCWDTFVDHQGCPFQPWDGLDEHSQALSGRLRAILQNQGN
PfGluPho inh = PfG6PD enzyme inhibitors, primary screen, biochemical, fluorescence intensity, uHTS; glucose-6-phosphate dehydrogenase-6-phosphogluconolactonase (Plasmodium falciparum 3D7); PfGluPho enzyme, NADPH resazurin-diaphorase fluorescence; inhibition, % at 20 µM; 0.78% of 350,000 active; AID 504690, 2011;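 active = inhibition reaching at least a set limit at 20 µM in the primary screen, cut at about 59% in these data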;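 also: 0% = DMSO wells with substrate and 100% = DMSO wells lacking glucose-6-phosphate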
PfM18AAP inh-1 = PfM18AAP inhibitors, malaria aminopeptidase, primary screen, biochemical, QFRET, recombinant enzyme | M18 aspartyl aminopeptidase (Plasmodium falciparum 3D7) | inhibition, % at 7.35 µM | H-Glu-NHMec fluorogenic cleavage | 1.2% of 290,000 active | AID 1822, 2009;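 active = inhibition above the campaign mean inhibition over all tested compounds plus 3 SD, cut at about 28% in these data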;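 also: 0% = plate median of test compound wells and 100% = 2 mM ZnCl2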
APOBEC3G inh = APOBEC3G DNA deaminase inhibitors, primary screen, biochemical, fluorescence, single-stranded DNA substrate, uHTS | recombinant A3G, ssDNA deamination FAM/TAMRA fluorescence | inhibition, % at 20 µM | 0.28% of 330,000 active;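 active = inhibition of at least 40% at 20 µM, with no more than 30% in the related APOBEC3A deaminase screen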;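 also: plate controls were DMSO wells with A3G for no effect and wells lacking A3G enzyme for full effect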
CR mimetic SO = reduction of superoxide in aged yeast, primary screen, HTS; superoxide response (% of plate mean), % at 10 µM; 0.18% of 330,000 active; S. cerevisiae aged cells, superoxide DHE fluorescence; stronger effect = lower value; AID 2690, 2010;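 active = superoxide response under a set limit, about three screen SD below normal, cut at about 65% in these data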;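 also: yeast aged for seven days with compound at 30 °C before DHE staining; 100% = average MFI of all compound-treated wells on the plate with controls excluded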
PfM18AAP inh-2 = PfM18AAP inhibitors, malaria aminopeptidase, confirmation, biochemical, QFRET, recombinant enzyme, triplicate; shares compounds with PfM18AAP inh-1; H-Glu-NHMec fluorogenic cleavage; inhibition, % at 7.35 µM; 28% of 2,400 active; AID 2170, 2009;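 active = mean inhibition over replicate wells above the hit cutoff set for the earlier primary screen, cut at about 29% in these data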;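 also: 0% = median of test compound wells and 100% = 2 mM ZnCl2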
CTSL1 confirm = cathepsin L1 inhibitors, retest, confirmation, counter-screen for PFM18AAP inhibitor project, biochemical, QFRET, triplicate | shares compounds with PfM18AAP inh-1 | purified cathepsin L1, Z-Leu-Arg-MCA fluorescence | inhibition, % at 5.96 µM | 2,400 tested, under 10 active;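 active = average inhibition across replicates above the hit cutoff set in the earlier primary screen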;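 also: 0% = median of test compound wells and 100% = Z-Phe-Ala-diazomethylketone 1 µM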
Target sequence (P07711 whole entry, looked up): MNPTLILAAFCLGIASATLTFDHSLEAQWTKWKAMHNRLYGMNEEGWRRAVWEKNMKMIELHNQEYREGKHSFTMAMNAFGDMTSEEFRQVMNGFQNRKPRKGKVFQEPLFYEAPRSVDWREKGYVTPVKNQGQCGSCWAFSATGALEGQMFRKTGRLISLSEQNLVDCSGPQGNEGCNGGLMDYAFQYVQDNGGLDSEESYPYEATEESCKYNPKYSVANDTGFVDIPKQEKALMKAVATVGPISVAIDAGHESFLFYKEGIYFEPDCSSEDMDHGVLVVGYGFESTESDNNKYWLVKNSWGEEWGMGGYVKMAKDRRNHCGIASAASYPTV
The depositor's hits bear a star.

COc1cccc2sc3ccc(NCCC4CCCN4C)cc3c(=O)c12 (stereo unspecified) was read as A3A deaminase 0, PfGluPho inh -1, PfM18AAP inh-1 33*, APOBEC3G inh -11, CR mimetic SO 99, PfM18AAP inh-2 -45 and CTSL1 confirm -2.
For Cc1ccccc1-n1c(C)cc(/C=N/Nc2ccc([N+](=O)[O-])cn2)c1C the results were A3A deaminase 8, PfGluPho inh 11, PfM18AAP inh-1 45*, APOBEC3G inh -2, CR mimetic SO 89, PfM18AAP inh-2 -31 and CTSL1 confirm 5.
Screening N#CC(C#N)=C1NC(N)=C(C#N)C(c2ccccc2)=C1C#N returned A3A deaminase 0, PfM18AAP inh-1 6, APOBEC3G inh -5 and CR mimetic SO 114.
O=C(NNc1ccc(F)cc1F)c1c(F)cccc1Cl was read as A3A deaminase -2, PfGluPho inh 10, PfM18AAP inh-1 33*, APOBEC3G inh -9, CR mimetic SO 97, PfM18AAP inh-2 6 and CTSL1 confirm 2.
Screening CN1CCN(c2ccc(S(=O)(=O)N3CCCCC3)cc2NC(=O)/C=C/c2ccc(OC(F)F)cc2)CC1 returned A3A deaminase 29, PfGluPho inh 14, APOBEC3G inh -1 and CR mimetic SO 90.
Screening CCOC(=O)N1CCN(C(=O)CN(c2cccc(C(F)(F)F)c2)S(=O)(=O)c2ccccc2)CC1 returned A3A deaminase -1, PfGluPho inh -22, PfM18AAP inh-1 37*, APOBEC3G inh -4, CR mimetic SO 97, PfM18AAP inh-2 -62 and CTSL1 confirm -4.
`Cc1cc(C)n2nc(SCN3C(=O)c4ccccc4C3=O)nc2n1` gave A3A deaminase 9, PfGluPho inh 8, PfM18AAP inh-1 77*, APOBEC3G inh 3, CR mimetic SO 90, PfM18AAP inh-2 -42 and CTSL1 confirm 3.
Cc1nnc(N/N=C/c2ccc(Br)cc2)n1N was read as A3A deaminase -4, PfGluPho inh 57, PfM18AAP inh-1 48*, APOBEC3G inh -2, CR mimetic SO 98, PfM18AAP inh-2 -37 and CTSL1 confirm -6.
Screening Cc1cccnc1Nc1nc(-c2ccc(O)cc2O)cs1 returned A3A deaminase -4, PfGluPho inh 17, PfM18AAP inh-1 32*, APOBEC3G inh -6, CR mimetic SO 113, PfM18AAP inh-2 5 and CTSL1 confirm 4.
For CC(=O)N/C(=C/c1ccc([N+](=O)[O-])cc1)C(=O)O the results were A3A deaminase 1, PfGluPho inh -4, PfM18AAP inh-1 32*, APOBEC3G inh -4, CR mimetic SO 113, PfM18AAP inh-2 -37 and CTSL1 confirm -3.
Screening CCOc1ccc(C(=O)NCC(=O)OCC(=O)Nc2ccc(C)c(S(=O)(=O)N(C)C)c2)cc1 returned A3A deaminase -2, PfGluPho inh 10, PfM18AAP inh-1 -1, APOBEC3G inh -7 and CR mimetic SO 95.
Screening CCN(CCCNC(=O)CCNC(=O)Cn1cnc2ccccc2c1=O)c1cccc(C)c1 returned A3A deaminase 2, PfGluPho inh 7, PfM18AAP inh-1 53*, APOBEC3G inh 4, CR mimetic SO 103, PfM18AAP inh-2 -25 and CTSL1 confirm -2.
For O=C1CC2(CCCCC2)CC(=O)N1CCc1ccccc1 the results were PfGluPho inh 13.
Screening O=C(Cn1cnc([N+](=O)[O-])n1)c1ccc(O)c(O)c1 returned A3A deaminase -3, PfGluPho inh -12, PfM18AAP inh-1 38*, APOBEC3G inh -6, CR mimetic SO 133, PfM18AAP inh-2 14 and CTSL1 confirm 0.
Screening Cc1ccc(NC(=O)c2cc(-n3cnnc3)ccc2Cl)c(C)c1 returned A3A deaminase -4, PfGluPho inh 0, PfM18AAP inh-1 0, APOBEC3G inh -8 and CR mimetic SO 97.
O=C(Cc1ccccc1F)Nc1cc(S(=O)(=O)N2CCCCC2)ccc1N1CCOCC1 was read as PfGluPho inh 0.
Screening O=C(CCCC1=NS(=O)(=O)c2ccccc2N1)Nc1ccccc1 returned A3A deaminase -3, PfGluPho inh -2, PfM18AAP inh-1 -6, APOBEC3G inh 26 and CR mimetic SO 108.
`C=C(C)c1cccc(C(C)(C)NC(=O)NNC(=O)c2ccccc2O)c1` gave A3A deaminase -4, PfGluPho inh -26, PfM18AAP inh-1 40*, APOBEC3G inh -2, CR mimetic SO 131, PfM18AAP inh-2 -10 and CTSL1 confirm 0.
CSc1nc2nc3c(cn2n1)C(=O)CC(c1ccccc1)C3 (stereo unspecified) was read as A3A deaminase -10, PfGluPho inh -2, PfM18AAP inh-1 34*, APOBEC3G inh -12, CR mimetic SO 106, PfM18AAP inh-2 -53 and CTSL1 confirm -2.
CC(C#N)Sc1ccc(S(=O)(=O)N2CCCC2)cn1 (stereo unspecified) was read as A3A deaminase 0, PfGluPho inh 4, APOBEC3G inh -9 and CR mimetic SO 96.
Screening Cc1ccc(NC(=O)Nn2cnnc2)c(C)c1 returned A3A deaminase 2, PfGluPho inh 2, PfM18AAP inh-1 57*, APOBEC3G inh -4, CR mimetic SO 101, PfM18AAP inh-2 36* and CTSL1 confirm 0.
Screening Cc1ccc(C(=O)N2CCCCC2)cc1S(=O)(=O)N1CCCC1 returned A3A deaminase 2, PfGluPho inh 0, PfM18AAP inh-1 -1, APOBEC3G inh -5 and CR mimetic SO 100.
`O=S(=O)(NC1CCCC1)c1cc(F)ccc1F` gave A3A deaminase -2, PfGluPho inh -17, PfM18AAP inh-1 3, APOBEC3G inh -3 and CR mimetic SO 96.
For O=S(=O)(Nn1cnnc1)c1ccccc1 the results were A3A deaminase -1, PfGluPho inh -22, PfM18AAP inh-1 37*, APOBEC3G inh -4, CR mimetic SO 92, PfM18AAP inh-2 61* and CTSL1 confirm 1.
`O=C(CSc1nnc(-c2ccccc2Br)o1)Nc1nncs1` gave A3A deaminase 1, PfGluPho inh -8, PfM18AAP inh-1 44*, APOBEC3G inh -14, CR mimetic SO 98, PfM18AAP inh-2 -2 and CTSL1 confirm -4.
